Reference: PubChem BioAssay AID1159580 (chemical genetic matrix, 2015)
Hit rate of the full screen: of about 5,500 compounds, about 2,000 (36%) were called active. Roughly 18% stayed inconclusive and do not appear here. Cut-off read from the data, not from the text of the source: active = normalized growth mostly below about 0.91 (no sharp cut-off); inconclusive = no clear call, values can overlap the other calls; inactive = mostly above about 0.92. Some of the results follow.

Assay: chemical genetic growth profiling, strain panel (AID 1159580);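 note: tested at 20 µM; growth read once vehicle control cultures reached saturation at 30 °C; 1 = growth at the plate median or of vehicle wells; lower values mean less growth of the strain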
Conditions: growth OD

Measured: normalized growth

C[C@H]1COc2c(N3CCN(C)CC3)c(F)cc3c(=O)c(C(=O)O)cn1c23
inactive: S. cerevisiae deletion strains, locus YJR075W, strain HOC1, active compounds read low 0.991 | S. cerevisiae deletion strains, locus YKL009W, strain mrt4, active compounds read low 1.01 | S. cerevisiae deletion strains, locus YKL068W, active compounds read low 1 | S. cerevisiae deletion strains, locus YKL085W, strain MDH1 (second series), active compounds read low 1.01 | S. cerevisiae deletion strains, locus YKL085W, strain MDH1, active compounds read low 1.01 | S. cerevisiae deletion strains, locus YKL160W, strain elf1, active compounds read low 1.01 | S. cerevisiae deletion strains, locus YKL190W, strain CNB1, active compounds read low 0.998 | S. cerevisiae deletion strains, locus YKR001C, strain vps1, active compounds read low 1.03 | S. cerevisiae deletion strains, locus YKR026C, strain gcn3, active compounds read low 1.02 | S. cerevisiae deletion strains, locus YKR091W, strain srl3, active compounds read low 1.03 | S. cerevisiae deletion strains, locus YLL001W, strain dnm1, active compounds read low 1.04 | S. cerevisiae deletion strains, locus YLL026W, active compounds read low 1.03 | S. cerevisiae deletion strains, locus YLL041C, strain sdh2, active compounds read low 1.02 | S. cerevisiae deletion strains, locus YLR027C, strain aat2, active compounds read low 1.03 | S. cerevisiae deletion strains, locus YLR039C, strain RIC1, active compounds read low 1.01 | S. cerevisiae deletion strains, locus YLR058C, strain SHM2, active compounds read low 1.01 | S. cerevisiae deletion strains, locus YLR102C, strain apc9, active compounds read low 1.01 | S. cerevisiae deletion strains, locus YLR113W, strain HOG1, active compounds read low 1.03 | S. cerevisiae deletion strains, locus YLR221C, strain rsa3, active compounds read low 0.984 | S. cerevisiae deletion strains, locus YLR258W, strain gsy2, active compounds read low 1.02 | S. cerevisiae deletion strains, locus YLR262C, strain YPT6 (second series), active compounds read low 1.02 | S. cerevisiae deletion strains, locus YLR262C, strain YPT6, active compounds read low 1.01 | S. cerevisiae deletion strains, locus YLR268W, strain sec22, active compounds read low 1 | S. cerevisiae deletion strains, locus YLR320W, strain mms22, active compounds read low 1.02 | S. cerevisiae deletion strains, locus YLR330W, strain CHS5, active compounds read low 1 | S. cerevisiae deletion strains, locus YLR342W, strain FKS1 (second series), active compounds read low 0.984 | S. cerevisiae deletion strains, locus YLR342W, strain FKS1, active compounds read low 1.03 | S. cerevisiae deletion strains, locus YLR357W, strain rsc2, active compounds read low 1.02 | S. cerevisiae deletion strains, locus YLR370C, strain arc18, active compounds read low 1.03 | S. cerevisiae deletion strains, locus YLR371W, strain rom2, active compounds read low 1 | S. cerevisiae deletion strains, locus YLR384C, strain iki3, active compounds read low 1.03 | S. cerevisiae deletion strains, locus YLR418C, strain cdc73, active compounds read low 1.02 | S. cerevisiae deletion strains, locus YML016C, strain PPZ1, active compounds read low 1.01 | S. cerevisiae deletion strains, locus YML032C, strain rad52, active compounds read low 0.965 | S. cerevisiae deletion strains, locus YML120C, strain ndi1, active compounds read low 1.01 | S. cerevisiae deletion strains, locus YML124C, strain tub3, active compounds read low 1.02 | S. cerevisiae deletion strains, locus YMR058W, strain fet3, active compounds read low 1.02 | S. cerevisiae deletion strains, locus YMR078C, strain ctf18, active compounds read low 1.02 | S. cerevisiae deletion strains, locus YMR125W, strain sto1, active compounds read low 1.02 | S. cerevisiae deletion strains, locus YMR129W, active compounds read low 1.03 | S. cerevisiae deletion strains, locus YMR205C, strain PFK2, active compounds read low 0.985 | S. cerevisiae deletion strains, locus YMR223W, strain ubp8, active compounds read low 1.01 | S. cerevisiae deletion strains, locus YMR231W, strain pep5, active compounds read low 1.03 | S. cerevisiae deletion strains, locus YMR263W, strain SAP30, active compounds read low 0.991 | S. cerevisiae deletion strains, locus YMR307W, strain GAS1, active compounds read low 1.04 | S. cerevisiae deletion strains, locus YNL067W, strain RPL9B, active compounds read low 1 | S. cerevisiae deletion strains, locus YNL071W, strain lat1, active compounds read low 1 | S. cerevisiae deletion strains, locus YNL128W, strain TEP1, active compounds read low 0.975 | S. cerevisiae deletion strains, locus YNL153C, strain GIM3, active compounds read low 1 | S. cerevisiae deletion strains, locus YNL183C, strain NPR1, active compounds read low 0.97 | S. cerevisiae deletion strains, locus YNL209W, strain ssb2, active compounds read low 1.01 | S. cerevisiae deletion strains, locus YNL233W, strain BNI4, active compounds read low 1.01 | S. cerevisiae deletion strains, locus YNL248C, strain rpa49, active compounds read low 1.03 | S. cerevisiae deletion strains, locus YNL250W, strain rad50, active compounds read low 1.01 | S. cerevisiae deletion strains, locus YNL271C, strain bni1, active compounds read low 1.01 | S. cerevisiae deletion strains, locus YNL298W, strain CLA4, active compounds read low 1.02 | S. cerevisiae deletion strains, locus YNL307C, strain MCK1, active compounds read low 1.03 | S. cerevisiae deletion strains, locus YNL322C, strain KRE1 (second series), active compounds read low 1.03 | S. cerevisiae deletion strains, locus YNL322C, strain KRE1, active compounds read low 0.999 | S. cerevisiae deletion strains, locus YNR049C, strain mso1, active compounds read low 1.01 | S. cerevisiae deletion strains, locus YNR052C, strain pop2, active compounds read low 1.02 | S. cerevisiae deletion strains, locus YOL006C, strain TOP1, active compounds read low 1.05 | S. cerevisiae deletion strains, locus YOL012C, strain htz1 0.78 | S. cerevisiae deletion strains, locus YOL147C, strain pex11, active compounds read low 1.01 | S. cerevisiae deletion strains, locus YOR001W, strain rrp6, active compounds read low 1.02 | S. cerevisiae deletion strains, locus YOR061W, strain CKA2, active compounds read low 1.01 | S. cerevisiae deletion strains, locus YOR069W, strain VPS5, active compounds read low 0.995 | S. cerevisiae deletion strains, locus YOR070C, strain gyp1, active compounds read low 1.02 | S. cerevisiae deletion strains, locus YOR080W, strain dia2, active compounds read low 1.04 | S. cerevisiae deletion strains, locus YOR083W, strain WHI5, active compounds read low 1.03 | S. cerevisiae deletion strains, locus YOR106W, strain vam3, active compounds read low 1.01 | S. cerevisiae deletion strains, locus YOR136W, strain idh2, active compounds read low 1.02 | S. cerevisiae deletion strains, locus YOR144C, strain elg1, active compounds read low 1.01 | S. cerevisiae deletion strains, locus YOR184W, strain ser1, active compounds read low 1.02 | S. cerevisiae deletion strains, locus YOR231W, strain MKK1, active compounds read low 0.996 | S. cerevisiae deletion strains, locus YOR265W, strain rbl2, active compounds read low 1.03 | S. cerevisiae deletion strains, locus YOR270C, strain vph1, active compounds read low 1.07 | S. cerevisiae deletion strains, locus YOR290C, strain snf2, active compounds read low 1.03 | S. cerevisiae deletion strains, locus YOR316C, strain cot1, active compounds read low 1.02 | S. cerevisiae deletion strains, locus YPL051W, strain arl3, active compounds read low 1.03 | S. cerevisiae deletion strains, locus YPL055C, strain LGE1, active compounds read low 0.997 | S. cerevisiae deletion strains, locus YPL078C, strain atp4, active compounds read low 1.02 | S. cerevisiae deletion strains, locus YPL106C, strain sse1, active compounds read low 0.991 | S. cerevisiae deletion strains, locus YPL240C, strain hsp82, active compounds read low 1.01 | S. cerevisiae deletion strains, locus YPL241C, strain CIN2, active compounds read low 1.01 | S. cerevisiae deletion strains, locus YPL256C, strain CLN2, active compounds read low 0.958 | S. cerevisiae deletion strains, locus YPR119W, strain clb2, active compounds read low 1.01 | S. cerevisiae deletion strains, locus YPR141C, strain kar3, active compounds read low 1.02 | S. cerevisiae deletion strains, locus YPR163C, strain tif3, active compounds read low 1.03 | S. cerevisiae deletion strains, locus YPR167C, strain met16, active compounds read low 1.02 | S. cerevisiae deletion strains, strain wtn01, active compounds read low 1.01 | S. cerevisiae strains, strain wild type, active compounds read low 0.981
